Test results reported in PubChem BioAssay AID434958 (Southern Research Specialized Biocontainment Screening …, 2010).
About 400 (33%) of roughly 1,200 compounds were called active. A selection follows. Measured potencies and affinities stand elsewhere. Values without a mark were called inactive. How the calls were made is not given here.

Experiment: mammalian cell cytotoxicity, dose response, cytotoxicity control (AID 434958);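 further: cells exposed to compound for 72 hours before readout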
Details: cytotoxicity counter-screen; series mostly up to 40 µM; viability: at the top concentration
With `COc1cc(/C=C/C(=O)NC(C)(C)C)ccc1OCc1ccccc1` the “viability” value was 91.2%. In the case of `COc1ccc(/C=C/C(=O)N(C(C)C)C(C)C)cc1Br`, the “viability” value is reported as 97%. For `COC(=O)c1ccc(/C=N/NC(=O)c2cccc(F)c2)cc1`, the “viability” value was 94.4%. For `COc1ccc2ccccc2c1/C=N/NC(=O)c1cccc(Br)c1`, the “viability” value was 82.7%. For `CC1(C)CC(=O)c2cc(C(=O)NCc3ccco3)c(=O)n(-c3ccccc3)c2C1`, the “viability” value was 96.6%. For `CCC1(c2ccc(Cl)cc2)NC(=S)N(c2ccc(C)cc2)N1` (centres undefined), the “viability” value was 95.2%. With `CC(=O)NC(=S)Nc1ccc(NC(=O)c2cccnc2Cl)cc1` the “viability” value was 95.4%. In the case of `CCCCN=C1CC(C)(C)CC(=O)/C1=C(/O)CCC`, the “viability” value is reported as 101%. In the case of `CCOC(=O)c1c(C)[nH]c(C(=O)COC(=O)CCC2CCCC2)c1C`, the “viability” value is reported as 105%. With `CCc1cc2c(=O)oc(-c3ccccc3F)nc2s1` the “viability” value was 104%. With `CCOc1ccc2nc(SC3CC(=O)N(c4cccc(OC)c4)C3=O)sc2c1` (centres undefined) the “viability” value was 100%. For `CCCCN1C(=O)c2ccc(C(=O)Nc3cccc(C)c3C)cc2C1=O`, the “viability” value was 98.7%. With `CCOC(=O)c1nc(N2CCN(C(=O)OCC)CC2)c2c3c(sc2n1)CCCC3` the “viability” value was 86.8%. For `CC(=O)Nc1ccc(C(=O)N(C2=NC(C)CS2)c2ccc(Cl)cc2)cc1` (centres undefined), the “viability” value was 84.4%. In the case of `COc1ccc(C2C(C#N)=C(SCC(=O)Nc3ccc(C)cc3)NC3=C2C(=O)CC(C)(C)C3)cc1` (centres undefined), the “viability” value is reported as 84.9%. With `CCCCNC(=O)c1onc(CSc2ccccc2CC)c1C(=O)O` the “viability” value was 99.5%. For `CCCC(=O)Nc1ccc(NC(=S)NC(=O)c2cccs2)cc1`, the “viability” value was 96.4%. With `CCCC(=O)N1CCN(c2ccc(NC(=S)NC(=O)CC)cc2)CC1` the “viability” value was 83.8%. For `Cc1ccc(C(=O)OCCN2CCN(c3ncc(C(F)(F)F)cc3Cl)CC2)cc1`, the “viability” value was 89.8%. For `N#Cc1c(-c2cccs2)cc(-c2ccccn2)nc1N`, the “viability” value was 87.3%. For `Cc1cc(C)c2c(N)c(S(=O)c3ccc(C(C)(C)C)cc3)sc2n1` (centres undefined), the “viability” value was 102%. In the case of `CC(=O)c1ccc(OCCCC(=O)OCC(=O)N2CCN(c3ccccc3)CC2)cc1`, the “viability” value is reported as 100%. In the case of `Cc1nnc(SCc2cccc(Cl)c2)n(N)c1=O`, the “viability” value is reported as 95.2%. With `Cc1cccc(/C=N\NC(=O)c2csnn2)c1` the “viability” value was 99.9%. In the case of `O=C(Cc1ccc(Cl)cc1Cl)Nc1ccc(OC(F)F)c(Cl)c1`, the “viability” value is reported as 104%. In the case of `CCOC(=O)Cn1c(C)cc(=O)c2cccc(C)c21`, the “viability” value is reported as 105%. With `O=C(Nc1ccccc1Br)c1cccc2ccccc12` the “viability” value was 91.8%. In the case of `Cc1ccn2c(CNCCn3nc(C)cc3C)c(C(=O)N3CCCCCC3)nc2c1`, the “viability” value is reported as 98.5%. For `COc1ccc(C(=O)NC(=S)NC(C)(C)C)cc1Br`, the “viability” value was 82.4%. In the case of `COc1ccc(C2(CNC(=O)c3cc([N+](=O)[O-])cc([N+](=O)[O-])c3)CCCC2)cc1OC`, the “viability” value is reported as 95.8%. For `CN1C2CCC1CC(OC(=O)c1ccc([N+](=O)[O-])cc1)C2` (centres undefined), the “viability” value was 104%. For `CCC(=O)c1ccc(OCc2ccc(C(=O)OC)cc2)c(OC)c1`, the “viability” value was 106%. In the case of `O=C(COC(=O)Cc1ccc(S(=O)(=O)N2CCCCC2)s1)Nc1ccc2c(c1)OCO2`, the “viability” value is reported as 97%. In the case of `CC(=O)Nc1ccc(SCC(=O)c2cc(C)n(CC(F)(F)F)c2C)cc1`, the “viability” value is reported as 95.3%. In the case of `CCOC(=O)Cn1c(=NC(=O)C2CC2)sc2c(C)cc(C)cc21`, the “viability” value is reported as 97.5%. With `O=C(COc1ccccc1[N+](=O)[O-])N(Cc1cccc(Br)c1)C1CCS(=O)(=O)C1` (centres undefined) the “viability” value was 95%. In the case of `O=C(OCC(=O)N(Cc1ccccc1)C1CCS(=O)(=O)C1)c1cc2c(s1)CCCC2` (centres undefined), the “viability” value is reported as 87.1%. With `Cc1ccc(C(=O)NCC2(c3ccccc3)CCCC2)cc1` the “viability” value was 81%. In the case of `CC(NC(=O)CSc1nc2ccccc2c(=O)[nH]1)c1ccccc1` (centres undefined), the “viability” value is reported as 91.8%. For `COCCNC(C(=O)Nc1ccc(C)cc1[N+](=O)[O-])c1ccccc1` (centres undefined), the “viability” value was 96.9%. In the case of `CCOC(=O)COc1nc(-c2ccc(Cl)cc2)cc(-c2ccco2)c1C#N`, the “viability” value is reported as 98.2%. With `CN(c1ccc(OCC(=O)OCC(=O)c2c(N)n(C)c(=O)n(C)c2=O)cc1)S(=O)(=O)c1ccc2ccccc2c1` the “viability” value was 99.8%. For `CC1(C)CC(CCNC(=O)CCl)(c2ccccc2)CCO1` (centres undefined), the “viability” value was 81.7%. With `Cn1ccnc1C(=O)Cc1ccc([N+](=O)[O-])cc1` the “viability” value was 94.1%. With `CCOC(=O)c1sc(NC(=O)CSc2n[nH]c(CC(C)C)n2)nc1C` the “viability” value was 86.7%. For `CCOC(=O)c1c(NC(=O)C(=O)N/N=C/c2ccccc2OC)sc2c1CCCCC2`, the “viability” value was 96.4%. In the case of `Cc1ccccc1C(=O)NC(=S)Nc1sc2c(c1C#N)CCC(C)C2` (centres undefined), the “viability” value is reported as 90.5%. For `Cc1cc(C(=O)CSc2nnnn2-c2ccccc2)c(C)n1-c1ccc2c(c1)OCO2`, the “viability” value was 81.2%. In the case of `O=C(Nc1nc(-c2ccc(F)c(F)c2)cs1)c1cnccn1`, the “viability” value is reported as 82.3%. For `COc1c(NC(C)=O)c2ccccc2c2ccccc12`, the “viability” value was 106%. With `COc1ccc2nc(SCc3cccc(C)c3)nc(C)c2c1` the “viability” value was 85.5%. In the case of `NC(=S)N/N=C/c1cccc(/C=N/NC(N)=S)c1`, the “viability” value is reported as 93.9%. With `O=C(Cn1c(=O)c2cccn2c2ccccc21)NCCc1ccc(Cl)cc1` the “viability” value was 104%. In the case of `Cc1ccc(-n2ncc3c(=O)n(CC#N)cnc32)cc1C`, the “viability” value is reported as 89%. In the case of `COc1ccc(C2CC(c3c(-c4ccccc4)c4cc(Cl)ccc4[nH]c3=O)=NN2S(C)(=O)=O)cc1` (centres undefined), the “viability” value is reported as 85.1%. For `CC(=O)c1sc(N/N=C\c2ccc(N(C)C)cc2)nc1C`, the “viability” value was 96.8%. With `CC(C)c1ccc(/C=C/C(=O)NC2CCCCC2)cc1` the “viability” value was 101%. For `CN(C)/N=C/c1ccc(/C=N/NC(N)=S)o1`, the “viability” value was 95.5%. With `O=C(N/N=C/c1cccc(Br)c1)c1ccc(Cn2cc(Br)cn2)o1` the “viability” value was 100%. With `O=C1OC(c2ccco2)=N/C1=C\c1ccc(-c2cccc(C(F)(F)F)c2)o1` the “viability” value was 90.5%. With `CC1(C)C2CC=C(/C=N/NC(=O)c3ccccc3O)C1C2` (centres undefined) the “viability” value was 88.5%. For `CC1=NN(c2ccccc2)C(=O)/C1=C/c1c(O)[nH]c(=S)[nH]c1=O`, the “viability” value was 96.3%. For `Cc1cc(N2CCN(c3ccccc3)CC2)nc2ccccc12`, the “viability” value was 85.2%. With `COc1ccc(NC(=O)C(Cc2ccccc2)n2cccc2)c(OC)c1` (centres undefined) the “viability” value was 97.5%. With `CCCN1C(=O)c2ccc(C(=O)Nc3cc(C)on3)cc2C1=O` the “viability” value was 99.8%. In the case of `COc1ccc(OC)c(NC(=O)CSC2=C(C#N)C(c3ccco3)C3=C(CCCC3=O)N2)c1` (centres undefined), the “viability” value is reported as 89.4%. With `CC(=O)c1ccc(-n2c(C)ccc2-c2ccccc2)cc1` the “viability” value was 91.2%. For `COc1cc(NC(=S)NC(=O)c2cccs2)ccc1NC(=O)C(C)C`, the “viability” value was 86.8%. With `Cc1ccc(/C=C/C(=O)OCC(=O)NC(C)c2ccccc2)o1` (centres undefined) the “viability” value was 95.2%. With `CCOC(=O)N1CCC(N2CCN(S(=O)(=O)c3ccc(Cl)cc3)CC2)CC1` the “viability” value was 98.2%. For `COc1ccc(-c2csc(Nc3ccc(C)cn3)n2)cc1OC`, the “viability” value was 89.5%. In the case of `Cc1nnnn1/C(=C\c1ccccc1)C(=O)OCC(=O)Nc1ccc(Cl)cc1F`, the “viability” value is reported as 101%. With `Cc1ccccc1OCC(=O)Nc1ccccc1-c1ccccc1` the “viability” value was 86.1%. In the case of `c1ccc(-c2noc(-c3cccc4ccccc34)n2)cc1`, the “viability” value is reported as 93.3%. With `O=C(CC(=O)c1ccccc1)Nc1ccc2c(c1)OCCO2` the “viability” value was 104%. With `O=C(Cc1ccccc1Cl)Nc1nc2ccccc2[nH]1` the “viability” value was 102%. In the case of `Cc1ccc(CC(=O)Nc2nc3ccccc3[nH]2)cc1C`, the “viability” value is reported as 91.3%. For `COc1ccc2sc(-c3ccc(N(C)C)cc3)c(C#CC(C)(C)O)c2c1`, the “viability” value was 81.6%. For `CSc1nnc(C)c(/C=C/Nc2ccc(Cl)cc2)n1`, the “viability” value was 95.5%. For `Cn1cc(C(=O)N/N=C/C(Br)=C\c2ccccc2)ccc1=O`, the “viability” value was 96%. In the case of `CCOc1cc(C(=O)N2CCC(CC3CC(c4ccccc4)=NO3)(C(=O)NCc3ccc(OC)cc3)CC2)cc(OCC)c1OCC` (centres undefined), the “viability” value is reported as 81.2%. With `CC/C(=N\NC(=S)NC(C)C)c1ccc(OC)c(OC)c1` the “viability” value was 82.5%. With `c1ccc(-n2c3ccccc3c3ccccc32)cc1` the “viability” value was 95%. With `CC(C)C[C@H](NC(=O)c1nc[nH]c1C(=O)N1CCN(C(=O)OC(C)(C)C)CC1)C(=O)OCc1ccccc1` the “viability” value was 84.4%. With `O=C(N[C@@H](Cc1ccccc1)C(=O)CCl)OCc1ccccc1` the “viability” value was 104%. For `CSc1cccc(NC(=O)c2ccc(Cl)nc2)c1`, the “viability” value was 90%. For `C/C(=N\NC(=O)c1cccc(Cl)c1)c1cccc(NC(=O)C(C)C)c1`, the “viability” value was 90.2%. In the case of `O=C1CC(Nc2ccc(N3CCOCC3)cc2)C(=O)N1C1CCCCC1` (centres undefined), the “viability” value is reported as 104%. For `O=C(O)CCN1C(=O)/C(=C/c2ccc(-c3nc4ccccc4s3)o2)SC1=S`, the “viability” value was 97.4%. In the case of `COc1ccc(-c2cc3nc(C)cc(N4CC(C)CC(C)C4)n3n2)cc1` (centres undefined), the “viability” value is reported as 90.8%. With `C/C(CC(=O)Nc1c(C)cc(C)cc1C)=N\NC(=O)c1cnccn1` the “viability” value was 102%. With `O=C(OCC(=O)N1CCc2ccccc21)c1ccc(Cl)nc1` the “viability” value was 96.5%. With `Cc1cc(NC(=O)CCS(=O)(=O)c2nc(-c3ccccc3)cc(C(F)(F)F)n2)no1` the “viability” value was 95.8%. With `CC/C(=N\NC(=O)c1ccc(N(C)C)cc1)c1ccccc1` the “viability” value was 94.5%. For `O=C(COn1nnc2ccc(Cl)cc21)NC12CC3CC(CC(C3)C1)C2`, the “viability” value was 86.8%. In the case of `CCc1ccc(NC(=O)C2C3/C=C\CCCCC32)cc1` (centres undefined), the “viability” value is reported as 89.2%. For `CCOC(=O)/C=C/c1ccc2c(c1)S(=O)(=O)N(Cc1ccc(OC)cc1)[C@H]2CC(=O)OCC`, the “viability” value was 101%. In the case of `O=C(COC(=O)C1=COCCO1)Nc1ccc2c(c1)OCO2`, the “viability” value is reported as 98%. For `CCOC(=O)c1c(C)[nH]c(N=Nc2ccccc2Cl)c1C`, the “viability” value was 82.2%. For `COCCCNCCOCCOc1ccc(C)cc1Br`, the “viability” value was 89.6%. For `COc1cccc(NC(=S)Nc2cc(C)cc(C)n2)c1`, the “viability” value was 92.3%. With `O=C(O)c1cc(-c2ccco2)nc2ccc(Br)cc12` the “viability” value was 96.8%. For `CN(C)S(=O)(=O)n1cc(/C=C(\NC(=O)c2ccccc2)C(=O)NCCN2CCOCC2)c2ccccc21`, the “viability” value was 99.1%. In the case of `CCOC(=O)c1ccc(N2CN(CCc3ccccc3)CNC2=S)cc1`, the “viability” value is reported as 94.3%. For `CC(C)(C)c1nnc2sc(SCC(=O)c3cccs3)nn2c1=O`, the “viability” value was 101%. With `CCCn1nc(NC(=O)c2ccco2)c2cc3cc(C)ccc3nc21` the “viability” value was 90.7%. For `CNC(=O)COC(=O)c1ccccc1NC(=O)c1ccco1`, the “viability” value was 89.6%. With `COc1ccc(NC(=O)CCc2ccccc2)cc1NC(=O)c1ccco1` the “viability” value was 85.7%. For `C=CCOc1ccc(C2N3CC4(C)CN2CC(CCC)(C3)C4=O)cc1` (centres undefined), the “viability” value was 97.2%.
